Assay results taken from PubChem BioAssay (Tox21).
Inconclusive results are not listed. Activity calls are given as the source filed them. Unless noted, calls follow the shape of the full dose curve.

Key:
[1] = Nuclear factor erythroid 2-related factor 2/antioxidant responsive element (Nrf2/ARE) small molecule agonists: luciferase reporter gene qHTS assay in human keratinocytes (AID 1919969); also: nearly all actives have a fitted effect of over 35% in size
[2] = molecular target: Gonadotropin-releasing hormone receptor (Homo sapiens) (UniProt P30968); test: Human gonadotropin-releasing hormone receptor (GnRHR) small molecule agonists, calcium flux assay in GnRHR-HEK293 cells (AID 1920063); also: nearly all actives have a fitted effect of over 35% in size
In short: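 We seeded human GnRHR-expressing HEK293 cells for 18 hours, loaded them with calcium dye for an hour at 37 C, added test compounds, and recorded fluorescence intensity kinetically for three minutes.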

[3] = molecular target: KiSS-1 receptor (Homo sapiens) (UniProt Q969F8); test: Human kisspeptin (KISS1R) small molecule agonists, calcium flux assay in KISS1R-HEK293 cells (AID 1920064; active = well fitted activation curve with a large enough effect in the repeat runs)
In short: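 Kinetic calcium assay, 1 s sampling over 3 min at Ex/Em 480/540, in HEK293 cells engineered with human KISS1R; compounds delivered in DMSO after 1 h dye loading.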

[4] = G protein-coupled receptor (GPCR) small molecule agonists, calcium flux assay: HEK293 wild type cell line counter screen (AID 1920065)
In short: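 Calcium-sensitive dye, loaded 1 h at 37 C into cells cultured 18 h, reports compound-evoked calcium release as fluorescence (Ex/Em 480/540), measured over 3 min. Agonist mode; 15-point titrations, triplicate.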

[5] = p53 small molecule agonists, cell-based qHTS assay with human liver microsomes (AID 1963577)
In short: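 p53RE-bla cells, 4,000/well, compound added after 5 h, with human liver microsomes 0.5 mg/mL and NADPH 0.5 mg/mL final; 16 h at 37 C, then LiveBLAzer 2 h RT, fluorescence.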

[6] = p53 small molecule agonists, cell-based qHTS assay with rat liver microsomes (AID 1963578)
In short: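 p53RE-bla cells, 4,000/well, pre-incubated 5 h, then given compounds plus rat liver microsomes (0.5 mg/mL final) and NADPH (0.5 mg/mL final). Incubation 16 h at 37 C; beta-lactamase reporter read by LiveBLAzer fluorescence after 2 h at room temperature.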

[7] = p53 small molecule agonists, cell-based qHTS assay with human liver microsomes: qHTS cell viability counter screen (AID 1963579); also: nearly all actives have a fitted effect of over 45% in size
In short: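 p53RE-bla cells, 4,000/well, dosed 5 hours after plating, with human liver microsomes (0.5 mg/mL final) plus NADPH (0.5 mg/mL final), 16 hours at 37 C. Viability read as CellTiter-Glo luminescence after 30 min at room temperature.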

[8] = p53 small molecule agonists, cell-based qHTS assay with rat liver microsomes: qHTS cell viability counter screen (AID 1963580); also: nearly all actives have a fitted effect of over 45% in size
In short: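 Intracellular ATP, by CellTiter-Glo luminescence, defines viability. HCT-116 p53RE-bla cells, 4,000 per well, were compound-treated in the presence of rat liver microsomes and NADPH for 16 h at 37 C.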

[9] = p53 small molecule agonists, cell-based qHTS assay: qHTS cell viability counter screen (AID 1963581); also: nearly all actives have a fitted effect of over 45% in size
In short: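 Following 5 h attachment, HCT-116 p53RE-bla cells took up compound for 16 h at 37 C; the reporter was read with B/G FRET substrate (2 h RT), and viability then via CellTiter-Glo ATP luminescence.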

[10] = p53 small molecule agonists, cell-based qHTS assay (AID 1963582; active = well fitted activation curve with a large enough effect in the signal ratio in the repeat runs, not every such curve was filed as active; the % refers to the signal ratio)
In short: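 In this cell-based concentration-response screen, a p53 response element drives beta-lactamase; cells received DMSO-borne compounds after 5 h culture and were incubated a further 16 h before FRET substrate development.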

[11] = molecular target: 5-hydroxytryptamine receptor 2A (Homo sapiens) (UniProt P28223); test: 5-hydroxytryptamine receptor 2A (HTR2A) small molecule antagonists, cell-based qHTS assay (AID 1963586); also: nearly all actives have a fitted effect of over 45% in size; also: potency is read from the fitted curve at half-maximal effect
In short: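 Antagonist-mode intracellular calcium assay: DOI (4 nM) added after 5 min compound pre-incubation at room temperature to dye-loaded HTR2A-CHO cells. Fluorescence followed for 3 min, sampled every second.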

[12] = molecular target: Muscarinic acetylcholine receptor M1 (Homo sapiens) (UniProt P11229); test: Cholinergic receptor muscarinic 1 (CHRM1) small molecule agonists, cell-based qHTS assay (AID 1963589); also: nearly all actives have a fitted effect of over 35% in size
In short: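 Measures agonist-induced intracellular calcium rise. Stable human CHRM1 CHO line, 1 h dye load at 37 C, compounds from DMSO, kinetic fluorescence read.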

[13] = cAMP Responsive Elements (CRE) small molecule agonists, cell-based qHTS assay (AID 1963590)
In short: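 A CRE-responsive beta-lactamase reporter in HEK 293T cells was used. Treatment ran 3 h at 37 C; detection used LiveBLAzer B/G FRET substrate for 2 h at room temperature.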

[14] = cAMP Responsive Elements (CRE) small molecule antagonists, cell-based qHTS assay (AID 1963591; active = well fitted inhibition curve with a large enough effect in the signal ratio in the repeat runs, not every such curve was filed as active; the % refers to the signal ratio)
In short: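 HEK293T cells carrying a CRE-driven beta-lactamase reporter receive compound and NKH477 (0.25 uM final) for 3 h. Fluorescence from LiveBLAzer B/G FRET substrate is read after 2 h at room temperature.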

[15] = molecular target: Beta-2 adrenergic receptor (Homo sapiens) (UniProt P07550); test: Adrenergic beta2 receptor (ADRB2) small molecule antagonists, cell-based qHTS assay (AID 1963592); also: series mostly up to about 92 µM; nearly all actives have a fitted effect of over 50% in size
In short: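 Cells (CHO, stable ADRB2 overexpression) incubated 18-20hr at 37C; compounds added from DMSO; agonist mix (1nM isoproterenol, 100uM IBMX, 25uM Ro-20-1724) added; 0.5hr RT; d2-cAMP and anti-cAMP-cryptate added; 1hr RT; 665/615 nm read.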

[16] = molecular target: Beta-2 adrenergic receptor (Homo sapiens) (UniProt P07550); test: Adrenergic beta2 receptor (ADRB2) small molecule agonists, cell-based qHTS assay (AID 1963593);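 also: CHO cells stably overexpressing human ADRB2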
In short: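 CHO cells stably over-expressing ADRB2 were plated overnight at 37C, then dosed with compounds plus a stimulation mix containing 100uM IBMX and 25uM Ro-20-1724 for 0.5hr at room temperature. cAMP was measured by HTRF competition, 1hr.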

[17] = molecular target: D(2) dopamine receptor (Homo sapiens) (UniProt P14416); test: Dopamine D2 receptor (DRD2) small molecule agonists, cell-based qHTS assay (AID 1963594); also: nearly all actives have a fitted effect of over 35% in size
In short: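 cAMP accumulation in DRD2-HEK293 cells measured by HTRF after 1 h detection; compounds added 10 min before NKH477 (200nM […]) forskolin-analogue stimulation, 30 min at room temperature, with Ro20-1724 present at 0.1 mM final.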

[18] = molecular target: D(2) dopamine receptor (Homo sapiens) (UniProt P14416); test: Dopamine D2 receptor (DRD2) small molecule antagonists, cell-based qHTS assay (AID 1963595; active = well fitted inhibition curve with a large enough effect in the signal ratio in the repeat runs, with a control signal flat; the % refers to the signal ratio)
In short: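 Human DRD2 antagonist qHTS measuring cAMP by HTRF. The cells are exposed to compound for 10 min, then to NKH477 (200 nM) and quinpirole (12 nM) for 30 min at RT, with Ro20-1724 (0.1 mM) present throughout.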

[19] = molecular target: 5-hydroxytryptamine receptor 2A (Homo sapiens) (UniProt P28223); test: 5-hydroxytryptamine receptor 2A (HTR2A) small molecule agonists, cell-based qHTS assay (AID 1963587); also: nearly all actives have a fitted effect of over 30% in size
In short: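 Kinetic calcium-flux fluorescence (2 min, 1 sec intervals) after compound addition in agonist mode. HTR2A-CHO cells were cultured 18 h, then dye-loaded 1 h at 37 C.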

[20] = molecular target: Muscarinic acetylcholine receptor M1 (Homo sapiens) (UniProt P11229); test: Cholinergic receptor muscarinic 1 (CHRM1) small molecule antagonists, cell-based qHTS assay (AID 1963588); also: nearly all actives have a fitted effect of over 40% in size
In short: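 CHRM1-CHO calcium-flux assay, antagonist mode. Cells were seeded 18 h, dye-loaded 1 h at 37 C and given compound for 5 min at RT, then acetylcholine was added at 50nM. FDSS fluorescence was read 3 min; 15 concentrations, three runs.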
% is scaled to controls: 0 for no effect and ±100 for the full control effect.

Chain of KiSS-1 receptor (Homo sapiens) (Q969F8 whole entry, looked up): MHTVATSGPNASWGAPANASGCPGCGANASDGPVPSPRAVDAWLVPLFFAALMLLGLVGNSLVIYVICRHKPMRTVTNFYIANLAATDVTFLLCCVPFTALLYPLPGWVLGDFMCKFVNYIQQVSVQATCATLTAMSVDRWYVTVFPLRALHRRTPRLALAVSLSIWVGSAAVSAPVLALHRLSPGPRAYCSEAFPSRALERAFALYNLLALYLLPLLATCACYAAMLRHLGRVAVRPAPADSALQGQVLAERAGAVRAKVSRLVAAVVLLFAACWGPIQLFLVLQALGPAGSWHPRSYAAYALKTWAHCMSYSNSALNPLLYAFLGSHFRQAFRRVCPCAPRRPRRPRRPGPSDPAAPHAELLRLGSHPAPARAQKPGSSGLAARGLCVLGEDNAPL
Chain of 5-hydroxytryptamine receptor 2A (Homo sapiens) (P28223 whole entry, looked up): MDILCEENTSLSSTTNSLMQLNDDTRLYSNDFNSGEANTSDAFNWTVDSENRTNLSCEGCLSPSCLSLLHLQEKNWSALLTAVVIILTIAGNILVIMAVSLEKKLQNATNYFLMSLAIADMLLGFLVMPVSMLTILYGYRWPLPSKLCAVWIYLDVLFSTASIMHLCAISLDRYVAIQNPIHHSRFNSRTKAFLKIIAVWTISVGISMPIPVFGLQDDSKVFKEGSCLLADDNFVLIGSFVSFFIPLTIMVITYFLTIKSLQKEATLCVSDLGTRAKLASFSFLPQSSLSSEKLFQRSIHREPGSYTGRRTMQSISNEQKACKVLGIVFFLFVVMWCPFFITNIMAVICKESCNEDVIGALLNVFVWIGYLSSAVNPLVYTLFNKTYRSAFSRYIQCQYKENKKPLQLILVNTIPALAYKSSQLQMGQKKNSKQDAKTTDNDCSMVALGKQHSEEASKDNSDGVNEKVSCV
Chain of Muscarinic acetylcholine receptor M1 (Homo sapiens) (P11229 whole entry, looked up): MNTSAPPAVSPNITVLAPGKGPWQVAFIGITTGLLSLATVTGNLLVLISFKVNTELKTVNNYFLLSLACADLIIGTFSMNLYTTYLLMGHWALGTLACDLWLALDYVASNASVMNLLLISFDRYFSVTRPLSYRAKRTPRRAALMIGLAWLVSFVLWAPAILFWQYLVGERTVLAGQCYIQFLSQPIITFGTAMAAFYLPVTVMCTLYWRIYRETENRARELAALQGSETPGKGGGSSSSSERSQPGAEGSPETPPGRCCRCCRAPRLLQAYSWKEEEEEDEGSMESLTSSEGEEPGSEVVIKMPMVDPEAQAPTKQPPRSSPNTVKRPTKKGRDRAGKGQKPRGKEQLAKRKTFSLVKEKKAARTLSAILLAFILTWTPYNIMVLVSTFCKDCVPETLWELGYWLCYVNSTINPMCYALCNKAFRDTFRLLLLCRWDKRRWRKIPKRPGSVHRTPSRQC
Chain of Gonadotropin-releasing hormone receptor (Homo sapiens) (P30968 whole entry, looked up): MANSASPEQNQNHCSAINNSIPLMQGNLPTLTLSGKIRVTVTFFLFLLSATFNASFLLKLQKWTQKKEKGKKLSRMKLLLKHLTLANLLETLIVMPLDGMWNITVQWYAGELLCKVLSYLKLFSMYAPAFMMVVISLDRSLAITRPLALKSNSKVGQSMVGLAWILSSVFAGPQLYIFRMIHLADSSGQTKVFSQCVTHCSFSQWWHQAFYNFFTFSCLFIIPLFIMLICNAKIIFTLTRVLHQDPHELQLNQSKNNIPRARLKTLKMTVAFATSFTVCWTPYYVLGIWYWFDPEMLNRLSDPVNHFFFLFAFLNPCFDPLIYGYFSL
Chain of Beta-2 adrenergic receptor (Homo sapiens) (P07550 whole entry, looked up): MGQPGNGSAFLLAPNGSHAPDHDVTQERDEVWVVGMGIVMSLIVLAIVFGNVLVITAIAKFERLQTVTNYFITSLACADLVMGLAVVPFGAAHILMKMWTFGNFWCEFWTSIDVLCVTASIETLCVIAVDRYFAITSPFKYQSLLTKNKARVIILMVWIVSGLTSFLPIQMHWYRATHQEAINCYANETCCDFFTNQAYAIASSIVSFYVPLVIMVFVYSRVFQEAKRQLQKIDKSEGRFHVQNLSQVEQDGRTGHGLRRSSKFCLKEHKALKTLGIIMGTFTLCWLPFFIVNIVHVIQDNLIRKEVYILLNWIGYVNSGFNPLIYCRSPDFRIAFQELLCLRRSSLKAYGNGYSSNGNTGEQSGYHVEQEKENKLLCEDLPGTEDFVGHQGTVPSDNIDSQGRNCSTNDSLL
Chain of D(2) dopamine receptor (Homo sapiens) (P14416 whole entry, looked up): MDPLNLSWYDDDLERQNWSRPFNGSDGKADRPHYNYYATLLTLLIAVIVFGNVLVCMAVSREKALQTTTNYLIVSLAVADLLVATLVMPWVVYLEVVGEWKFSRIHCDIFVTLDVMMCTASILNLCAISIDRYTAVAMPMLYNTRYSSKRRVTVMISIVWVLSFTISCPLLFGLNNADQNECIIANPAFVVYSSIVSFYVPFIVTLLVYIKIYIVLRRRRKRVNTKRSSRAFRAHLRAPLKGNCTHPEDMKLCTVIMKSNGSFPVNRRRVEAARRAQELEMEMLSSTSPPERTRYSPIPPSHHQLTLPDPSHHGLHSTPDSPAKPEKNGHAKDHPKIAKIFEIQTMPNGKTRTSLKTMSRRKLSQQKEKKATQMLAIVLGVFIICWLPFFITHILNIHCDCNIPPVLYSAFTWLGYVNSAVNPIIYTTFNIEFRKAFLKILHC

O=CC1CC1
inactive: Potency [1] | Potency [2] | Potency [3] | Potency [4] | Potency [5] | Potency [6] | Potency [7] | Potency [8] | Potency [9] | Potency [10] | Potency [11] | Potency [12] | Potency [13] | Potency [14] | Potency [15] | Potency [16] | Potency [17] | Potency [18]

Nc1cc(S(=O)(=O)O)cc2cc(S(=O)(=O)O)cc(O)c12
inactive: Potency [1] | Potency [2] | Potency [3] | Potency [4] | Potency [5] | Potency [6] | Potency [7] | Potency [8] | Potency [9] | Potency [11] | Potency [19] | Potency [20] | Potency [12] | Potency [13] | Potency [14] | Potency [15]

CC(C)(C)CC(C)(C)c1ccc(Nc2ccc(C(C)(C)CC(C)(C)C)cc2)cc1
inactive: activity, positive = activation [1] -1.24% [at 8.39 µM] | activity change [2] 0.129% [at 5.22 µM, active compounds read high] | activation [3] 0.255% [at 6.97 µM] | activation [4] -0.517% [at 5.23 µM] | activation [5] -1.73% [at 5.99 µM] | activation [6] -0.0551% [at 5.99 µM] | activity change, negative = cytotoxicity [8] -9.33% [at 5.99 µM] | activity change, negative = cytotoxicity [9] 0.663% [at 5.99 µM] | activation [10] 4.39% [at 5.99 µM] | activity, negative = inhibition [11] -0.349% [at 5.62 µM] | activation [19] 5.4% [at 7.02 µM] | activity, negative = inhibition [20] -10.6% [at 5.58 µM] | activation [12] 0.016% [at 6.97 µM] | activation [13] -1.83% [at 8.39 µM] | activity change, negative = inhibition [14] -1.43% [at 8.39 µM] | activity change, negative = inhibition [15] -0.838% [at 8.39 µM] | activation [16] 6.6% [at 8.39 µM] | activation [17] 1.28% [at 8.39 µM] | activity change, negative = inhibition [18] -0.278% [at 8.38 µM]

COc1ccc(C(=O)CC(=O)c2ccc(C(C)(C)C)cc2)cc1
inactive: Potency [1] | Potency [4] | Potency [5] | Potency [6] | Potency [7] | Potency [8] | Potency [9] | Potency [10] | Potency [11] | Potency [19] | Potency [20] | Potency [13] | Potency [14] | Potency [15] | Potency [16] | Potency [17] | Potency [18]

NC(=O)N[C@@H](CCC(=O)O)C(=O)O
active: Potency [11] 8.18 µM
inactive: Potency [1] | Potency [2] | Potency [4] | Potency [5] | Potency [6] | Potency [7] | Potency [8] | Potency [9] | Potency [10] | Potency [19] | Potency [20] | Potency [13] | Potency [14] | Potency [15] | Potency [17]

CCC(C)(C)C1CCC(=O)CC1
inactive: Potency [1] | Potency [2] | Potency [4] | Potency [5] | Potency [6] | Potency [7] | Potency [8] | Potency [9] | Potency [10] | Potency [11] | Potency [19] | Potency [20] | Potency [12] | Potency [13] | Potency [14] | Potency [15] | Potency [16] | Potency [17] | Potency [18]

N=C(N)c1ccccc1
inactive: Potency [2] | Potency [3] | Potency [4] | Potency [5] | Potency [6] | Potency [7] | Potency [8] | Potency [9] | Potency [10] | Potency [11] | Potency [19] | Potency [20] | Potency [12] | Potency [13] | Potency [14] | Potency [15] | Potency [16] | Potency [17] | Potency [18]
